Nrf2 inh – Nrf2 qHTS screen for inhibitors; A549 ARE-Fluc reporter, luciferase luminescence, 18-24 h; Potency, µM (doses to about 46 µM), usual class: inhibitors; 2.1% of 360,000 active; also: nearly all actives have a fitted effect of over 60% in size
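Two sequential reads on A549 ARE_Fluc cells exposed to compound for 18-24 h: a CellTiter-Fluor fluorescence read for viability, then a luciferase luminescence read for Nrf2/ARE activity.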
TGFb inhibitor – qHTS for Inhibitors of TGF-b. 1.2% of 410,000 active. Potency, µM (series often up to 46.1 µM), usual class: inhibitors. HepG2 CAGA-GFP TGF-b/SMAD3 reporter, GFP fluorescence, 18 h; TGF-beta stimulated, 500 pg/mL final; also: nearly all actives have a fitted effect of over 65% in size
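HEPG2 CAGA-GFP cells (1000/well, DMEM with 1% FBS) were pre-incubated 2 h at 37 degrees C, given compound by pin tool, then stimulated with TGF-beta at 500 pg/mL final for 18 h before per-cell GFP fluorescence imaging.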
HepG2 tox – qHTS for Inhibitors of TGF-b: Cytotox Counterscreen. HepG2 CAGA-GFP viability, ATP luminescence, 18 h. Potency, µM (titrated, usually from 46.1 µM), usual class: cytotoxic. 0.76% of 410,000 active. AID 588856, 2011
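CellTiter-Glo luminescence gave cytotoxicity after 18 hours at 37 degrees C. The cells were HepG2 CAGA-GFP in 1% FBS DMEM, stimulated with 500 pg/mL TGF-beta after compound addition. %Activity was normalised to no-cell wells (complete cell-killing) and DMSO (no toxicity), and curves were fitted and classified.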
ATXN viability – Viability Counterscreen for Primary qHTS for Inhibitors of ATXN expression; 0.49% of 400,000 active; S2 cells (HEK-293 line with an ATXN2-luciferase reporter) viability, CellTiter-Fluor protease fluorescence, 24 h; Potency, µM (doses to about 56.7 µM), usual class: cytotoxic; also: nearly all actives have a fitted effect of over 40% in size
ATXN2 expr inh – Primary qHTS for Inhibitors of ATXN expression. Potency, µM (series often up to 57 µM), usual class: inhibitors. HEK-293 ATXN2-luciferase reporter, luminescence, 24 h. 0.72% of 360,000 active. AID 1745845, 2022; also: nearly all actives have a fitted effect of over 55% in size
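qHTS (up to 57 uM final) was run with 24 h compound exposure of reporter cells at 37 °C. Each well was multiplexed: SteadyGlo luminescence measured ATXN2-luciferase expression after a fluorogenic Gly-Phe-AFC viability readout (25 uM final).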
A549 viability – Nrf2 qHTS screen for inhibitors: counterscreen for cytotoxicity | A549 ARE-Fluc cells, CellTiter-Fluor viability, 18-24 h | Potency, µM (top dose mostly 46 µM), hits mostly inhibitors | 0.16% of 390,000 active | AID 504648, 2011
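A549 ARE_Fluc cells in 5% FBS OPTI-MEM were exposed to compounds in concentration-response for 18-24 h at 37 deg C. Viability was read by CellTiter-Fluor fluorescence (Ex 405/Em 525) after 30 min, before the luciferase read.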
Hits are given with their value; . = inactive; ? = inconclusive; / = no result shown; ! = not active in a repeat; [ ] = remark or other dose. The list is not random: actives were taken first. Their share in the collection is about 3.8%. Calls follow the shape of the dose curve; as a rule, active = well fitted curve in the direction sought with a large enough effect; inconclusive = small, poorly fitted or top-dose-only effect, or another doubt; inactive = no such curve, though single readings can be large; an effect the other way counts as inactive or inconclusive.

SMILES	Nrf2 inh	TGFb inhibitor	HepG2 tox	ATXN viability	ATXN2 expr inh	A549 viability
Cc1cc2c(cc1S(=O)(=O)Nc1cccc(C(F)(F)F)c1)OCCN2C	.	3.5µM	.	/	/	.
O=C(Nc1nc2c(s1)CCCC2)c1ccc(S(=O)(=O)N2CCCc3ccccc32)cc1	18µM	?	.	.	.	.
CCCN1C(=O)c2[nH]nc(-c3ccccc3O)c2C1c1cccc(OCc2ccccc2)c1 (centres undefined)	?	11µM	16µM	/	/	.
Cc1cccc(NC(=O)CCNS(=O)(=O)c2ccc3c(c2)CCCC(=O)N3)c1C	.	.	.	.	.	.
C#CCOCCOCCOCCNc1nc(N2CCN(C(=O)CCCCCCCCCCNC(=O)[C@H]([C@@H](C)CC)n3cc(CCCCCN)nn3)CC2)nc(N2CCN(C(=O)CCCCCCCCCCNC(=O)[C@@H]([C@H](C)O)n3cc(C)nn3)CC2)n1	?	?	.	16µM	16µM	?
Nc1cc2sc(-c3ccc(C(=O)O)cc3)nc2cc1Cl	?	.	.	/	.	?
COc1ccc(S(=O)(=O)n2ccc(-c3ccc4c(c3)CCC(C)(C)O4)n2)cc1	13µM	?	.	.	.	.
COc1cc(/C=C2\SC(=O)N(c3cccc(Cl)c3)C2=O)cc([N+](=O)[O-])c1O	?	.	.	.	.	13µM
CC1(C)CC(=O)c2sc(N3CCCCC3)nc2C1	?	.	.	.	.	.
CCCCN1CC(c2nc3ccccc3n2CCCCOc2ccc(C)c(C)c2)CC1=O (centres undefined)	.	11µM	.	/	?	.
Cc1ccc(NC(=O)C2CCN(S(=O)(=O)c3c(C)noc3/C=C/c3ccco3)CC2)nc1	16µM	.	.	.	.	.
CCOCCc1nn2c(=O)cc(COC(=O)c3ccc4c(c3)OCO4)nc2s1	?	.	.	.	.	.
COC(=O)c1ccccc1NC(=O)c1ccc2c(c1)CCN2S(=O)(=O)c1ccc(Cl)cc1	.	.	.	.	.	.
CC(C)C[C@H](NC(=O)c1nc[nH]c1C(=O)NC1CCN(C(=O)OC(C)(C)C)CC1)C(=O)OC(C)(C)C	?	?	.	?	?	.
O=C(Cc1ccccc1)N(Cc1cccnc1)c1nc2ccc(F)cc2s1	/	?	.	/	/	.
COc1cc2c(NC3CCN(C)CC3)nc(N3CCCN(C)CC3)nc2cc1OCCCC(C)C	/	2.8µM	3.5µM	/	/	/
CC(C1CC1)N(Cc1ccccc1)C(=S)Nc1ccccc1Cl (centres undefined)	29.1µM	?	.	.	.[11.3 µM]	.
CC1=C(C(=O)N(C(C)C)C(C)C)CC(CC(=O)NCCCCc2ccccc2)C(=O)N1Cc1ccc(C(C)(C)C)cc1 (centres undefined)	/	11µM	18µM	?	?	/
COc1ccc(Cl)cc1CC1(C)C(=O)Nc2ccc(-c3ccccc3OC)cc21 (centres undefined)	/	?	.	.	?	/
Nc1nc(-c2ccco2)nn1C(=O)c1ccc([N+](=O)[O-])cc1	.	.	.	.	.	.
O=C(/C(=C/O)N=Nc1cccc(C(F)(F)F)c1)c1ccccc1	?	?	.	.	?	?
CCCNC(=O)C1(C)CCCN(CCOc2ccccc2)C1 (centres undefined)	/	.	.	.	.	/
COc1ccccc1N=Nc1nc(-c2ccccc2)c(-c2ccccc2)[nH]1	18µM	?	.	35µM	.	?
CC(=O)c1cccc(NC(=O)N2CCC(c3nnc(SCC(N)=O)n3C)CC2)c1	.	.	.	.	.	.
OC(CNc1ccnc2cc(Cl)ccc12)CNC1CCCCC1 (centres undefined)	.	?	.	/	32µM	?
SMILES	Nrf2 inh	TGFb inhibitor	HepG2 tox	ATXN viability	ATXN2 expr inh	A549 viability
Cc1ccc(-n2cc(CNCCc3ncc(C)[nH]3)c(-c3ccc(F)cc3)n2)cc1	.	?	.	?	25.1µM	?
CCN1CCN(c2ccc(S(=O)(=O)N3CCCCC3)cc2NC(=O)Cc2ccccc2)CC1	.	.	.	.	.	.
CCCCn1c(N)c(N(CC(C)C)C(=O)Cc2ccc3c(c2)OCCO3)c(=O)[nH]c1=O	.	.	.	.	.	.
Cc1cccc(N2CCN(CC(=O)Nc3ccc(S(=O)(=O)N4CCOCC4)cc3)CC2)c1C	16.4µM	?	.	.	.	.
CCOC(=O)N1CCc2c(sc(NCc3ccc(OC)c(OC)c3OC)c2C(=O)Nc2ccc(OC)cc2OC)C1	/	.	.	.	.	.
CCCCCCOC(=O)NC(=N)c1ccc(NCc2nc3cc(C(=O)N(CCC(=O)OCC)c4ccccn4)ccc3n2C)cc1	/	/	/	32µM	32µM	/
CCOCCCn1c(SCC(=O)Nc2ccccc2Cl)nc2c(oc3ccccc32)c1=O	.	.	.	.	.	.
COc1ccc(-c2csc(NC(=O)CS(=O)(=O)c3ccccc3)n2)cc1	?	.	.	.	.	.
O=C(O)CCc1cc(F)c(S(=O)(=O)N2CCN(S(=O)(=O)c3ccc4c(c3)OCCO4)CC2)cc1F	.	/	/	/	/	.
O=[N+]([O-])c1cc(Cl)c2cccnc2c1O	?	?	.	?	?	?
CN(CCCNC(=O)c1cccn2c(=O)c3ccccc3nc12)Cc1ccccc1	.	11µM	.	?	?	.
COc1ccccc1C1c2c(ncn(-c3ccccc3)c2=N)Oc2ccc3ccccc3c21 (centres undefined)	23.1µM	/	/	/	/	20.6µM
Cc1cccc(N(C)c2nc3ccccc3c3nnc(C)n23)c1	.	?	.	/	/	.
COc1cc2nc(-c3cc(F)ccc3O)nc(N[C@@H]3CNC[C@@H]3C(C)(C)O)c2cc1OC	/	/	/	/	21.7µM	/
O=S(=O)(c1ccc(Oc2ncnc3scc(-c4ccccc4)c23)cc1)N1CCOCC1	16µM	.	.	.	.	.
CCC1=NN(C(=O)c2cccc(Br)c2)C(O)(c2ccc(Br)cc2)C1 (centres undefined)	?	8.9µM	.	?	?	?
CN(Cc1ccccc1)C(=O)c1cccc(NC(=O)Cc2ccc(NC(=O)C3CCN(C(=O)CCc4ccccc4)CC3)cc2)c1	16µM	?	.	?	?	.
Cc1ccc(NC(=O)CSc2nc3ccccc3c(=O)n2CCCN2CCCCC2)cc1Cl	.	?	14µM	?	?	?
Cc1cccc(C)c1NC(=O)C1CCCN1C(=O)NCc1ccccc1 (centres undefined)	.	.	.	.	.	.
CCSc1nnc(NC(=O)C(C(F)(F)F)C(F)(F)F)s1	.	.	.	.	.	.
Fc1ccc(CNC(=S)Nc2cccc(C(F)(F)F)c2)cc1	.	?	.	.	.	.
COc1ccc(C(=O)CC(Nc2ccc([N+](=O)[O-])cc2)c2ccc(OC)cc2)cc1 (centres undefined)	?	.	.	.	.	.
O=C(CC(C(=O)O)c1ccc(Cl)cc1)c1ccc(Br)cc1 (centres undefined)	.	.	10µM	.	.	.
COc1ccc2c(Sc3ccc(Cl)cc3)c(C(=O)N3CCCCC3)[nH]c2c1	21µM	?	.	?	.	.
COc1ccc(Cl)cc1NC(=O)Cn1cnc2c1c(=O)n(C)c(=O)n2C	/	?	.	.	.	?
